In PubChem BioAssay AID1159580 (chemical genetic matrix, 2015):
Among all 5,500 compounds or so, about 2,000 (36%) were called active. Roughly 18% stayed inconclusive and do not appear here. Rule as the data show it: active = normalized growth mostly below about 0.91 (no sharp cut-off); inconclusive = no clear call, values can overlap the other calls; inactive = mostly above about 0.92. Some of the results follow.

Assay: chemical genetic growth profiling, strain panel (AID 1159580);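 also: tested at 20 µM; growth read once vehicle control cultures reached saturation at 30 °C; 1 = growth at the plate median or of vehicle wells; lower values mean less growth of the strain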
Conditions: growth OD
[1] = S. cerevisiae deletion strains, locus YGR078C, strain PAC10, hits give low values
[2] = S. cerevisiae deletion strains, locus YGR229C, strain SMI1, hits give low values
[3] = S. cerevisiae deletion strains, locus YNL153C, strain GIM3, hits give low values
[4] = S. cerevisiae deletion strains, locus YDL101C, strain DUN1, hits give low values
[5] = S. cerevisiae deletion strains, locus YHR030C, strain SLT2, hits give low values

Measured: normalized growth

NC(=O)c1ccccc1
inactive: S. cerevisiae deletion strains, locus YAL040C, strain CLN3, hits give low values 0.923 | S. cerevisiae deletion strains, locus YCL061C, strain MRC1 (second series), hits give low values 1.01 | S. cerevisiae deletion strains, locus YER002W, strain NOP16, hits give low values 0.988 | [1] 0.997 | [2] 1.04 | [3] 1.01 | S. cerevisiae deletion strains, locus YNL175C, strain NOP13, hits give low values 0.972 | S. cerevisiae deletion strains, locus YNL197C, strain WHI3, hits give low values 0.979 | S. cerevisiae deletion strains, locus YNL224C, strain SQS1, hits give low values 0.997 | S. cerevisiae deletion strains, locus YOR083W, strain WHI5 (second series), hits give low values 0.952

O=C(NOC(=O)c1ccccc1)c1ccccc1
active: S. cerevisiae deletion strains, locus YAR019C, strain CDC15, hits give low values 0.0906 | S. cerevisiae deletion strains, locus YBL105C, strain PKC1, hits give low values 0.0874 | S. cerevisiae deletion strains, locus YBR135W, strain CKS1, hits give low values 0.0902 | S. cerevisiae deletion strains, locus YBR136W, strain MEC1, hits give low values 0.0871 | S. cerevisiae deletion strains, locus YBR160W, strain CDC28, hits give low values 0.091 | S. cerevisiae deletion strains, locus YDL017W, strain CDC7, hits give low values 0.0875 | S. cerevisiae deletion strains, locus YDL028C, strain MPS1, hits give low values 0.0868 | [4] 0.102 | S. cerevisiae deletion strains, locus YDL108W, strain KIN28, hits give low values 0.0859 | S. cerevisiae deletion strains, locus YDL132W, strain cdc53, hits give low values 0.0913 | S. cerevisiae deletion strains, locus YDL214C, strain PRR2, hits give low values 0.0898 | S. cerevisiae deletion strains, locus YDR052C, strain DBF4, hits give low values 0.0867 | S. cerevisiae deletion strains, locus YDR054C, strain cdc34, hits give low values 0.0943 | S. cerevisiae deletion strains, locus YDR226W, strain ADK1, hits give low values 0.0848 | S. cerevisiae deletion strains, locus YDR477W, strain SNF1, hits give low values 0.0987 | S. cerevisiae deletion strains, locus YER123W, strain YCK3, hits give low values 0.0956 | S. cerevisiae deletion strains, locus YER133W, strain GLC7, hits give low values 0.0938 | S. cerevisiae deletion strains, locus YFL009W, strain cdc4, hits give low values 0.093 | S. cerevisiae deletion strains, locus YFL029C, strain CAK1, hits give low values 0.089 | S. cerevisiae deletion strains, locus YFR003C, strain YPI1, hits give low values 0.0861 | S. cerevisiae deletion strains, locus YFR019W, strain FAB1, hits give low values 0.101 | S. cerevisiae deletion strains, locus YFR028C, strain CDC14, hits give low values 0.0859 | S. cerevisiae deletion strains, locus YGR040W, strain KSS1, hits give low values 0.103 | S. cerevisiae deletion strains, locus YGR052W, strain FMP48, hits give low values 0.111 | S. cerevisiae deletion strains, locus YGR092W, strain DBF2, hits give low values 0.104 | [5] 0.114 | S. cerevisiae deletion strains, locus YHR079C, strain IRE1, hits give low values 0.112 | S. cerevisiae deletion strains, locus YHR082C, strain KSP1, hits give low values 0.153 | S. cerevisiae deletion strains, locus YHR205W, strain SCH9, hits give low values -0.00347 | S. cerevisiae deletion strains, locus YIL147C, strain SLN1, hits give low values 0.0859 | S. cerevisiae deletion strains, locus YJL095W, strain BCK1, hits give low values 0.107 | S. cerevisiae deletion strains, locus YJL128C, strain PBS2, hits give low values 0.097 | S. cerevisiae deletion strains, locus YJL157C, strain FAR1, hits give low values 0.0897 | S. cerevisiae deletion strains, locus YJR016C, strain ILV3, hits give low values 0.0894 | S. cerevisiae deletion strains, locus YJR066W, strain TOR1 (second series), hits give low values 0.0928 | S. cerevisiae deletion strains, locus YJR066W, strain TOR1, hits give low values 0.133 | S. cerevisiae deletion strains, locus YKL048C, strain ELM1, hits give low values 0.111 | S. cerevisiae deletion strains, locus YKL067W, strain YNK1, hits give low values 0.0892 | S. cerevisiae deletion strains, locus YKL101W, strain HSL1, hits give low values 0.103 | S. cerevisiae deletion strains, locus YKL193C, strain SDS22, hits give low values 0.0889 | S. cerevisiae deletion strains, locus YKL203C, strain TOR2, hits give low values 0.097 | S. cerevisiae deletion strains, locus YLR113W, strain HOG1, hits give low values 0.138 | S. cerevisiae deletion strains, locus YLR133W, strain CKI1, hits give low values 0.0893 | S. cerevisiae deletion strains, locus YLR403W, strain SFP1, hits give low values 0.00282 | S. cerevisiae deletion strains, locus YML070W, strain DAK1, hits give low values 0.109 | S. cerevisiae deletion strains, locus YMR001C, strain CDC5, hits give low values 0.0891 | S. cerevisiae deletion strains, locus YMR205C, strain PFK2 (second series), hits give low values 0.0877 | S. cerevisiae deletion strains, locus YMR277W, strain FCP1, hits give low values 0.0919 | S. cerevisiae deletion strains, locus YNL006W, strain LST8, hits give low values 0.0825 | S. cerevisiae deletion strains, locus YNL020C, strain ARK1, hits give low values 0.0971 | S. cerevisiae deletion strains, locus YNL161W, strain CBK1, hits give low values 0.0976 | S. cerevisiae deletion strains, locus YNL183C, strain NPR1, hits give low values 0.109 | S. cerevisiae deletion strains, locus YNL207W, strain RIO2, hits give low values 0.0878 | S. cerevisiae deletion strains, locus YNL222W, strain SSU72, hits give low values 0.0863 | S. cerevisiae deletion strains, locus YNL307C, strain MCK1 (second series), hits give low values 0.112 | S. cerevisiae deletion strains, locus YOL078W, strain AVO1, hits give low values 0.0891 | S. cerevisiae deletion strains, locus YOL136C, strain PFK27, hits give low values 0.0994 | S. cerevisiae deletion strains, locus YOR061W, strain CKA2, hits give low values 0.0894 | S. cerevisiae deletion strains, locus YOR119C, strain RIO1, hits give low values 0.108 | S. cerevisiae deletion strains, locus YOR231W, strain MKK1, hits give low values 0.111 | S. cerevisiae deletion strains, locus YOR329C, strain SCD5, hits give low values 0.0866 | S. cerevisiae deletion strains, locus YPL031C, strain PHO85, hits give low values 0.102 | S. cerevisiae deletion strains, locus YPL153C, strain RAD53, hits give low values 0.0967 | S. cerevisiae deletion strains, locus YPL204W, strain HRR25, hits give low values 0.1 | S. cerevisiae deletion strains, locus YPL209C, strain IPL1, hits give low values 0.0841 | S. cerevisiae deletion strains, locus YPL256C, strain CLN2, hits give low values 0.167 | S. cerevisiae deletion strains, locus YPR025C, strain CCL1, hits give low values 0.091 | S. cerevisiae deletion strains, locus YPR106W, strain ISR1, hits give low values 0.0869 | S. cerevisiae deletion strains, locus YPR111W, strain DBF20, hits give low values 0.09 | S. cerevisiae deletion strains, strain NNK1, hits give low values 0.0922 | S. cerevisiae deletion strains, strain TSCII, hits give low values 0.0892

C(=C(c1ccccc1)c1ccccc1)N1CCC1
inactive: S. cerevisiae deletion strains, locus YAL013W, strain DEP1, hits give low values 1 | S. cerevisiae deletion strains, locus YBR229C, strain ROT2, hits give low values 0.993 | [4] 0.96 | S. cerevisiae deletion strains, locus YDL134C, strain PPH21, hits give low values 1.01 | S. cerevisiae deletion strains, locus YDR150W, strain NUM1, hits give low values 0.87 | S. cerevisiae deletion strains, locus YEL061C, strain CIN8, hits give low values 0.99 | [1] 0.997 | [2] 1 | [5] 0.972 | S. cerevisiae deletion strains, locus YHR087W, strain rtc3, hits give low values 0.984 | S. cerevisiae deletion strains, locus YJL187C, strain SWE1, hits give low values 1 | S. cerevisiae deletion strains, locus YJR043C, strain POL32, hits give low values 1 | S. cerevisiae deletion strains, locus YJR075W, strain HOC1, hits give low values 0.984 | S. cerevisiae deletion strains, locus YLR039C, strain RIC1, hits give low values 1.01 | S. cerevisiae deletion strains, locus YLR058C, strain SHM2 (second series), hits give low values 0.998 | S. cerevisiae deletion strains, locus YLR085C, strain ARP6, hits give low values 0.998 | S. cerevisiae deletion strains, locus YLR262C, strain YPT6, hits give low values 1.02 | S. cerevisiae deletion strains, locus YML094W, strain GIM5, hits give low values 0.975 | S. cerevisiae deletion strains, locus YMR219W, strain ESC1, hits give low values 0.988 | S. cerevisiae deletion strains, locus YMR263W, strain SAP30, hits give low values 0.987 | S. cerevisiae deletion strains, locus YMR307W, strain GAS1, hits give low values 1.02 | [3] 0.988 | S. cerevisiae deletion strains, locus YNL298W, strain CLA4 (second series), hits give low values 1 | S. cerevisiae deletion strains, locus YNL322C, strain KRE1, hits give low values 0.991 | S. cerevisiae deletion strains, locus YNR030W, strain Alg12, hits give low values 1.03 | S. cerevisiae deletion strains, locus YPL055C, strain LGE1, hits give low values 0.854 | S. cerevisiae deletion strains, locus YPL241C, strain CIN2, hits give low values 0.9 | S. cerevisiae deletion strains, locus YPR135W, strain CTF4, hits give low values 1.03 | S. cerevisiae strains, strain wild type, hits give low values 1.01
